According to PubChem BioAssay (NCATS):
Inconclusive results are not listed. Entries that show only a call come without a potency. Calls of active or inactive are those of the source. Calls come from the whole dose curve; as a rule, active = well fitted cell-killing curve with a large enough effect; inconclusive = small, poorly fitted or top-dose-only effect, or effect the other way; inactive = flat fitted curve, though single readings scatter.

Each molecule was assayed on C33A (assay: Primary qHTS to identify gynecologic anti-cancer compounds using libraries of approved drugs and bioactive compounds (AID 1345084; note: nearly all actives have a fitted effect of over 55% in size)). Conditions: Gynecologic cancer cell panel viability, ATPlite luminescence, 48 h; series mostly up to 57.5 µM.
Method in brief: (§1)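 Measured: luminescence after ATPlite addition (15 min, RT). Exposure: 48 h, 37 C, 5% CO2.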
Potency is the fitted concentration of half-maximal effect.

| Compound | Potency | activity change, negative = cytotoxicity |
| --- | --- | --- |
| O=C(Nc1ccn(Cc2ccc(O)cc2C(F)(F)F)n1)c1c(F)cccc1F | inactive |  |
| CC(O)C(C)n1ncn(-c2ccc(N3CCN(c4ccc(OCC5COC(Cn6cncn6)(c6ccc(Cl)cc6Cl)O5)cc4)CC3)cc2)c1=O (stereo not given) | inactive |  |
| CN(C)C(=O)Nc1cccc(-c2ccc(N(C)C)cc2)c1 | inactive |  |
| C[C@@H]1CCCN1CCc1cc2cc(-c3ccc(C#N)cc3)ccc2o1 | inactive |  |
| Cc1cc(C(=O)Nc2cc(Nc3ccc4c(/C=C/c5ccccn5)n[nH]c4c3)ccc2F)n(C)n1 | inactive |  |
| COc1nc2ccc(Br)cc2cc1[C@@H](c1ccccc1)[C@@](O)(CCN(C)C)c1cccc2ccccc12 | inactive |  |
| Cn1ncc(Cl)c1-c1cc(C(=O)N[C@H](CN)Cc2ccc(F)c(F)c2)oc1Cl | 2.24 µM (active) |  |
| C=C1CC[C@@H](O)[C@]2(C)C[C@H]3OC(=O)C(=C)[C@H]3CC12 (stereo not given in full) | inactive |  |
| C[C@@H]1O[C@@H](O[C@H]2[C@@H](OC(=O)[C@]34CCC(C)(C)CC3C3=CCC5[C@@]6(C)C[C@H](O)[C@H](O[C@@H]7O[C@H](CO)[C@@H](O)[C@H](O)[C@H]7O[C@@H]7OC[C@@H](O)[C@H](O)[C@H]7O)[C@@](C)(C(=O)O)C6CC[C@@]5(C)[C@]3(C)CC4)OC[C@H](O)[C@@H]2O)[C@H](O)[C@H](O)[C@H]1O[C@@H]1OC[C@@H](O)[C@H](O)[C@H]1O (stereo not given in full) |  | -27.4% [at 6.55 µM] (inactive) |
| COc1ccc(N2CCN(C(=O)c3cc4c(s3)-c3ccccc3S(=O)(=O)C4)CC2)cc1 | inactive |  |
| C=C1/C(=C/C=C2\CCC[C@]3(C)[C@@H]([C@@H](C)OCCC(O)(CC)CC)CC[C@@H]23)C[C@@H](O)C[C@@H]1O | inactive |  |
| CCOc1cc(C(C)(C)C)ccc1C1=N[C@@](C)(c2ccc(Cl)cc2)[C@@](C)(c2ccc(Cl)cc2)N1C(=O)N1CCN(CC(=O)N2CCOCC2)CC1 | inactive |  |
| O=C(NO)c1ccc(CC(=O)N(CCO)c2ccccc2)cc1 | inactive |  |
| Fc1ccc(N2CCCCC2)c(NC(=S)c2ccncc2)c1 | inactive |  |
| CCC(C(C)O)n1ncn(-c2ccc(N3CCN(c4ccc(OCC5COC(Cn6cncn6)(c6ccc(F)cc6F)C5)cc4)CC3)cc2)c1=O (stereo not given) | inactive |  |
| NC(=O)N1CCC(CC(=O)N2CCC(C3c4ncc(Br)cc4CCc4cc(Cl)cc(Br)c43)CC2)CC1 (stereo not given) | inactive |  |
| CC(C)c1cccc(C(C)C)c1NC(=O)Nc1ccc(Sc2ccc([N+](=O)[O-])cc2)cc1 | inactive |  |
| CCCCNc1ncc(-c2ccc(CN3CCOCC3)cn2)c(NC2CCC(O)CC2)n1 (stereo not given) | inactive |  |
| CN1CCN(S(=O)(=O)c2ccc(-c3cnc(N)c(C(=O)Nc4cccnc4)n3)cc2)CC1 | inactive |  |
| COc1ccc2nc3n[nH]c(C)c3c(NCCOCCO)c2c1 | inactive |  |

| Compound | Potency | activity change, negative = cytotoxicity |
| --- | --- | --- |
| Nc1nccc(-c2c(-c3ccc(F)cc3)ncn2C2CCCCC2)n1 | inactive |  |
| CC(C)C[C@@H]1NC(=O)[C@@H](Cc2ccccc2)NC(=O)C(CCCCCC(=O)C2CO2)NC(=O)[C@@H]2CCCCN2C1=O (stereo not given in full) | inactive |  |
| CC(=O)C1(C)CCC2C3C=C(C)C4=CC(=O)CCC4(C)C3CCC21C (stereo not given) | inactive |  |
| CC(=O)OC1C(OC(=O)c2ccccc2)C2C(=C(C)CCC2(C)C)C23CCC(C)(C2)C(=O)CC13 (stereo not given) | inactive |  |
| COc1ccc2[nH]c(=O)c3c(c2c1)OC(C)(C)C=C3 | inactive |  |
| CCN(CC)CCCCCCNc1cc(OC)cc2c(C)ccnc12 | inactive |  |
| O=C(N[C@@H]1CCCc2c1cnn2-c1ccc(F)cc1F)c1ccccn1 | inactive |  |
| CCCc1ccc(OCC(=O)N(Cc2nc(-c3cccnc3)no2)C(C)C)cc1 | inactive |  |
| CC(C)OC(=O)N1CCC(Oc2ncnc3c2cnn3-c2ccc(S(C)(=O)=O)cc2F)CC1 | inactive |  |
| Cc1c(C2=CCN(C(=O)N(C)C(C)C)CC2)nnn1-c1cccnc1F | inactive |  |
| CC1=C(c2ccc(NC(=O)c3c(F)cccc3F)cc2)CN(c2nccs2)CC1 | inactive |  |
| CCCc1cc2c(N3CCN(C4=NCC(C)(C)S4)CC3)ncnc2s1 | inactive |  |
| O=C(NCCO)c1cccc(-c2cc(Nc3ccc(OC(F)(F)F)cc3)ncn2)c1 | inactive |  |
| CS(=O)(=O)Nc1ccc2oc3c(OC(F)F)ccc(C(=O)Nc4c(Cl)cncc4Cl)c3c2c1 | inactive |  |
| O=c1cc(NCCCN[C@@H]2CCOc3c(Br)cc(Br)cc32)[nH]c2ccsc12 | inactive |  |
| Clc1ncoc1-c1c[nH]c2ccccc12 | inactive |  |
| CCn1c(=O)c(-c2ccc(Cl)cc2Cl)cc2cnc(Nc3ccc(N4CCNCC4)c(F)c3)nc21 | inactive |  |
| C=C1C(=O)O[C@@H]2/C=C(\C)CC/C=C(\C)CC[C@@H]12 | inactive |  |
| C=C1C(=O)O[C@@H]2[C@H]1CC[C@H](C)[C@]1(CCC(=O)O1)C2(C)O (stereo not given in full) | inactive |  |
| O=C(NCCCNc1nc(Nc2cccc(CN3CCOCC3)c2)ncc1C1CC1)C1CCC1 | inactive |  |

What follows are molecules tested on CAOV3 in the same assay as above. Conditions: Gynecologic cancer cell panel viability, ATPlite luminescence, 48 h; series mostly up to 57.5 µM.
Method in brief: as §1

| Compound | Potency | activity change, negative = cytotoxicity |
| --- | --- | --- |
| O=C(Nc1ccn(Cc2ccc(O)cc2C(F)(F)F)n1)c1c(F)cccc1F | inactive |  |
| CC(O)C(C)n1ncn(-c2ccc(N3CCN(c4ccc(OCC5COC(Cn6cncn6)(c6ccc(Cl)cc6Cl)O5)cc4)CC3)cc2)c1=O (stereo not given) | inactive |  |
| CN(C)C(=O)Nc1cccc(-c2ccc(N(C)C)cc2)c1 | inactive |  |
| C[C@@H]1CCCN1CCc1cc2cc(-c3ccc(C#N)cc3)ccc2o1 | inactive |  |
| Cc1cc(C(=O)Nc2cc(Nc3ccc4c(/C=C/c5ccccn5)n[nH]c4c3)ccc2F)n(C)n1 | inactive |  |
| COc1nc2ccc(Br)cc2cc1[C@@H](c1ccccc1)[C@@](O)(CCN(C)C)c1cccc2ccccc12 | inactive |  |
| Cn1ncc(Cl)c1-c1cc(C(=O)N[C@H](CN)Cc2ccc(F)c(F)c2)oc1Cl | inactive |  |
| C=C1CC[C@@H](O)[C@]2(C)C[C@H]3OC(=O)C(=C)[C@H]3CC12 (stereo not given in full) | inactive |  |
| C[C@@H]1O[C@@H](O[C@H]2[C@@H](OC(=O)[C@]34CCC(C)(C)CC3C3=CCC5[C@@]6(C)C[C@H](O)[C@H](O[C@@H]7O[C@H](CO)[C@@H](O)[C@H](O)[C@H]7O[C@@H]7OC[C@@H](O)[C@H](O)[C@H]7O)[C@@](C)(C(=O)O)C6CC[C@@]5(C)[C@]3(C)CC4)OC[C@H](O)[C@@H]2O)[C@H](O)[C@H](O)[C@H]1O[C@@H]1OC[C@@H](O)[C@H](O)[C@H]1O (stereo not given in full) |  | 2.23% [at 6.55 µM] (inactive) |
| COc1ccc(N2CCN(C(=O)c3cc4c(s3)-c3ccccc3S(=O)(=O)C4)CC2)cc1 | inactive |  |
| C=C1/C(=C/C=C2\CCC[C@]3(C)[C@@H]([C@@H](C)OCCC(O)(CC)CC)CC[C@@H]23)C[C@@H](O)C[C@@H]1O | inactive |  |
| CCOc1cc(C(C)(C)C)ccc1C1=N[C@@](C)(c2ccc(Cl)cc2)[C@@](C)(c2ccc(Cl)cc2)N1C(=O)N1CCN(CC(=O)N2CCOCC2)CC1 | inactive |  |
| O=C(NO)c1ccc(CC(=O)N(CCO)c2ccccc2)cc1 | inactive |  |
| Fc1ccc(N2CCCCC2)c(NC(=S)c2ccncc2)c1 | inactive |  |
| CCC(C(C)O)n1ncn(-c2ccc(N3CCN(c4ccc(OCC5COC(Cn6cncn6)(c6ccc(F)cc6F)C5)cc4)CC3)cc2)c1=O (stereo not given) | inactive |  |
| NC(=O)N1CCC(CC(=O)N2CCC(C3c4ncc(Br)cc4CCc4cc(Cl)cc(Br)c43)CC2)CC1 (stereo not given) | inactive |  |
| CC(C)c1cccc(C(C)C)c1NC(=O)Nc1ccc(Sc2ccc([N+](=O)[O-])cc2)cc1 | inactive |  |
| CCCCNc1ncc(-c2ccc(CN3CCOCC3)cn2)c(NC2CCC(O)CC2)n1 (stereo not given) | inactive |  |
| CN1CCN(S(=O)(=O)c2ccc(-c3cnc(N)c(C(=O)Nc4cccnc4)n3)cc2)CC1 | inactive |  |
| COc1ccc2nc3n[nH]c(C)c3c(NCCOCCO)c2c1 | inactive |  |

| Compound | Potency | activity change, negative = cytotoxicity |
| --- | --- | --- |
| Nc1nccc(-c2c(-c3ccc(F)cc3)ncn2C2CCCCC2)n1 | inactive |  |
| CC(C)C[C@@H]1NC(=O)[C@@H](Cc2ccccc2)NC(=O)C(CCCCCC(=O)C2CO2)NC(=O)[C@@H]2CCCCN2C1=O (stereo not given in full) | inactive |  |
| CC(=O)C1(C)CCC2C3C=C(C)C4=CC(=O)CCC4(C)C3CCC21C (stereo not given) | inactive |  |
| CC(=O)OC1C(OC(=O)c2ccccc2)C2C(=C(C)CCC2(C)C)C23CCC(C)(C2)C(=O)CC13 (stereo not given) | inactive |  |
| COc1ccc2[nH]c(=O)c3c(c2c1)OC(C)(C)C=C3 | inactive |  |
| CCN(CC)CCCCCCNc1cc(OC)cc2c(C)ccnc12 | inactive |  |
| O=C(N[C@@H]1CCCc2c1cnn2-c1ccc(F)cc1F)c1ccccn1 | inactive |  |
| CCCc1ccc(OCC(=O)N(Cc2nc(-c3cccnc3)no2)C(C)C)cc1 | inactive |  |
| CC(C)OC(=O)N1CCC(Oc2ncnc3c2cnn3-c2ccc(S(C)(=O)=O)cc2F)CC1 | inactive |  |
| Cc1c(C2=CCN(C(=O)N(C)C(C)C)CC2)nnn1-c1cccnc1F | inactive |  |
| CC1=C(c2ccc(NC(=O)c3c(F)cccc3F)cc2)CN(c2nccs2)CC1 | inactive |  |
| CCCc1cc2c(N3CCN(C4=NCC(C)(C)S4)CC3)ncnc2s1 | inactive |  |
| O=C(NCCO)c1cccc(-c2cc(Nc3ccc(OC(F)(F)F)cc3)ncn2)c1 | inactive |  |
| CS(=O)(=O)Nc1ccc2oc3c(OC(F)F)ccc(C(=O)Nc4c(Cl)cncc4Cl)c3c2c1 | inactive |  |
| O=c1cc(NCCCN[C@@H]2CCOc3c(Br)cc(Br)cc32)[nH]c2ccsc12 | inactive |  |
| Clc1ncoc1-c1c[nH]c2ccccc12 | inactive |  |
| CCn1c(=O)c(-c2ccc(Cl)cc2Cl)cc2cnc(Nc3ccc(N4CCNCC4)c(F)c3)nc21 | inactive |  |
| C=C1C(=O)O[C@@H]2/C=C(\C)CC/C=C(\C)CC[C@@H]12 | inactive |  |
| C=C1C(=O)O[C@@H]2[C@H]1CC[C@H](C)[C@]1(CCC(=O)O1)C2(C)O (stereo not given in full) | inactive |  |
| O=C(NCCCNc1nc(Nc2cccc(CN3CCOCC3)c2)ncc1C1CC1)C1CCC1 | 11.2 µM (active) |  |
